# HT1080 IDH1KD tx: toxicity to HT-1080 IDH1 knockdown cells (counter line). HT-1080 IDH1 knockdown viability, ATP luminescence, 48 h. Potency, µM (series often up to 46.1 µM), without a hit: at the top dose activity, negative = toxicity, most hits filed as cytotoxic. 360,000 tested, 2% active. AID 686971;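 further: potency means the concentration at half of the fitted maximal effect; 0% = DMSO wells and -100% = cell-free medium wells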
#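 Knockdown cells (IDH1KD HT-1080) received compounds 2 h after plating at 750 cells/well and were kept 48 h at 37 °C in 5% FBS RPMI. A CellTiter-Glo luminescence read gave % activity for curve fitting.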
# ALOX12 inh: blocks human arachidonate 12S-lipoxygenase | 580,000 tested, 1.1% active | purified 12hLO, xylenol orange hydroperoxide absorbance | P18054 | Potency, µM (doses to about 108 µM), for inactives: top-dose activity change, negative = inhibition, actives largely listed as inhibitors; further: potency means the concentration at half of the fitted maximal effect
# Target sequence (P18054 whole entry, looked up): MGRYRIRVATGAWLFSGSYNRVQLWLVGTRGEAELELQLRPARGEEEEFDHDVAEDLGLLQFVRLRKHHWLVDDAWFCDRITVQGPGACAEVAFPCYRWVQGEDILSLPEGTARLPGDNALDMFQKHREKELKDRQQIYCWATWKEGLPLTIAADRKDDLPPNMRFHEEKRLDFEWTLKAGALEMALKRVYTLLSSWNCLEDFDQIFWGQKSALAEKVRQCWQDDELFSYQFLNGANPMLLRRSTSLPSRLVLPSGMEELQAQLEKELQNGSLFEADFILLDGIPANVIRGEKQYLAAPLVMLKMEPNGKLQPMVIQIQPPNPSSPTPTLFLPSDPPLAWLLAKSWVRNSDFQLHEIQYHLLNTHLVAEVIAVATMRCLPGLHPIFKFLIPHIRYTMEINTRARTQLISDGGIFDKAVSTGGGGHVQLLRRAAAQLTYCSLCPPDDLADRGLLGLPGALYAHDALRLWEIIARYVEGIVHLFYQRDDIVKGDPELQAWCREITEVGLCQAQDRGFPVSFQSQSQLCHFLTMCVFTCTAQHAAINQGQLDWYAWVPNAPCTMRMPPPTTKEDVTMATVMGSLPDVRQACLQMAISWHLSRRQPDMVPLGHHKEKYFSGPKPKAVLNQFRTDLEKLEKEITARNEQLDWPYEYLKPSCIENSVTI
#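 Purified human 12hLO at 150 nM in 25 mM Hepes, 0.01% Triton X-100, pH 7.0, preincubated 15 min at room temperature with compound. Reaction started with 40 uM arachidonic acid, 30 min at room temperature. Hydroperoxide measured by Fe-xylenol orange, 573/405 nm absorbance ratio.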
# HT1080-NT tox: kills 2HG-producing HT-1080-NT fibrosarcoma cells; AID 686970; 360,000 tested, 1.6% active; Potency, µM (series often up to 46.1 µM), for inactives: top-dose activity, negative = less viability, most hits filed as cytotoxic; HT-1080-NT fibrosarcoma viability, CellTiter-Glo ATP luminescence, 48 h;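 further: NT is the 2HG producing partner of a matched IDH1 knockdown line; potency means the concentration at half of the fitted maximal effect; 0% = DMSO-treated cells and -100% = media-only wells without cells; nearly all actives have a fitted effect of over 55% in size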
#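 750 cells/well, RPMI + 5% FBS; 2 h settle, compound pin-transfer, 48 h at 37 degrees C. CellTiter-Glo 10 min RT, luminescence. Normalized to DMSO and media-only wells.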
# DT40 TDP1 CPT: DT40-hTDP1 cell growth loss with CPT. chicken DT40 Tdp1-/-;hTDP1 cells + 20 nM CPT, ATP luminescence, 48 h. Potency, µM (titrated, usually from 46.2 µM), without a hit: at the top dose activity change, negative = growth inhibition, most hits filed as inhibitors. 420,000 tested, 12% active; further: potency means the concentration at half of the fitted maximal effect; nearly all actives have a fitted effect of over 55% in size
#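 Cell growth measured by CellTiter-Glo luminescence after a minimum 48 h, 37 C compound exposure with 20 nM CPT in Tdp1-knockout DT40 cells stably expressing hTDP1, seeded 400/well; qHTS titration format.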
# DT40 TDP1 no CPT: qHTS for Inhibitors of human tyrosyl-DNA phosphodiesterase 1 (TDP1): qHTS in cells in absence of CPT | DT40 Tdp1-/- hTDP1 cells, no CPT, ATP luminescence, 48 h | Potency, µM (top dose mostly 46.2 µM), for inactives: top-dose activity change, negative = growth inhibition, most hits filed as inhibitors | 420,000 tested, 15% active | AID 686978, 2013; further: potency means the concentration at half of the fitted maximal effect; nearly all actives have a fitted effect of over 55% in size
#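 Compound effects on proliferation are scored in DT40 Tdp1-/-;hTDP1 cells in the absence of CPT. ATP levels (CellTiter-Glo luminescence) are recorded after a ≥48 hr, 37 °C incubation.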
# IL1B secr inh: blocks inflammasome-driven IL-1 beta release. THP-1 LPS/ATP IL-1B secretion, AlphaLISA, 16 h; active compounds read low. activity change, % at 57.5 µM. 360,000 tested, 4.7% active. AID 743279; in the data active means activity change below about -50%; inconclusive means mostly about -30% to -49%
#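 Secreted IL-1B measured by AlphaLISA bead assay after 16 h compound exposure of THP-1 cells; compounds (final up to 57.5 uM) added 1 h before LPS (250 ng/mL) and ATP (1.25 mM) stimulation; lower signal means less secretion.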
# The depositor's hits bear a star; ? = inconclusive; . = no result shown; ! = not confirmed by another sample; [ ] = remark or other dose. Shown is part of a subset that was picked to be rich in hits. Unless noted, the call rests on the fitted dose curve; in most records, active means well fitted curve in the direction sought with a large enough effect; inconclusive means small, poorly fitted or top-dose-only effect, or another doubt; inactive means no such curve, though single readings can be large; an effect the other way counts as inactive or inconclusive. Unless noted, on the % scale 0 is the no-effect control and ±100 the full control effect.
SMILES,HT1080 IDH1KD tx,ALOX12 inh,HT1080-NT tox,DT40 TDP1 CPT,DT40 TDP1 no CPT,IL1B secr inh
O=C(CCC(=O)N/N=C/c1ccccc1[N+](=O)[O-])N/N=C/c1ccccc1[N+](=O)[O-],.,-11%,.,.,.,.
C#C[C@]1(OC(C)=O)CC[C@H]2[C@@H]3CCC4=C/C(=N/O)CC[C@@H]4[C@H]3CC[C@@]21CC,.,-16%[22.9 µM],.,?,19µM*,.
CCN=c1scc(-c2ccccc2)n1/N=C/c1ccccn1,?,.,?,4.1µM*,3.7µM*,-58*
CC(=O)NCc1ccc(S(=O)(=O)N2CCCN(C)CC2)cc1,?,0%,27%,?,23µM*,8
CC(=O)c1ccc(NC(=O)C2CCCN2S(=O)(=O)c2ccc(C)cc2)cc1 (stereo not drawn),0%,4%,6%,?,?,124
O=C(Cc1cccs1)N1CCC2(CC1)CC(N(Cc1ccc(F)cc1)C1CC1)CCO2 (stereo not drawn),.,8%,.,.,.,.
CC(C#N)OC(=O)c1cc(C(C)C)nc2ccccc12 (stereo not drawn),.,-6%,.,.,.,.
CCCCCCCCNC(=O)c1cccs1,.,5%,.,.,.,.
O=C(CN1C(=O)/C(=C2\SC(=S)N(C3CCS(=O)(=O)C3)C2=O)c2ccccc21)Nc1ccc(F)cc1 (stereo not drawn),3%,98%,-2%,6.5µM*,?,.
C[n+]1c(/C=C/c2ccc(N)cc2)sc2ccccc21,.,.,.,18µM*,?,.
CC(C)(C)c1coc([C@@H]2COCCN2Cc2ccc(Cl)cc2)n1,.,72%[176 µM],.,.,.,.
CN(CC1CC1)C1CCOc2ccccc21 (stereo not drawn),.,19%[176 µM],.,.,.,.
COC(=O)COc1ccc2c(=O)c(Oc3ccc(C(=O)OC)cc3)c(C)oc2c1,.,-12%,.,.,.,.
CC(C)(C)c1csc(NNC(=O)c2ccc(Br)cc2)n1,9.2µM*,0%,?,?,?,93
CCn1c(=O)n(CC)c2cc(N3CCCCC3)c(NC(=O)Nc3cc(Cl)ccc3OC)cc21,.,3%,.,23µM*,18µM*,.
c1cc(-c2cc(-c3cn[nH]c3)c3cncn3c2)cc(N2CCOCC2)c1,.,25%[176 µM],.,.,.,.
CN1CC(=O)N(c2cccnc2)Cc2c1ncnc2N1CCCCC1,.,4%[176 µM],.,.,.,.
Cc1cccc2c1N(Cc1ccccc1OC(C)C)C(=O)C2=O,.,14%,.,.,.,.
CN(CC(=O)Nc1ccc(Cl)cc1)C(=O)c1sccc1-c1ccccc1,-30%,-15%,2%[9.24 µM],21µM*,?,-13
Cn1c(=O)c2cc(NC(=O)NCc3ccccc3)ccc2n1C/C=C/c1ccccc1,8.2µM*,?,8.2µM*,7.3µM*,7.3µM*,0
FC(F)(F)c1cccc(CNC(=S)Nc2ccccc2)c1,-2%,?,-22%,?,16µM*,-79*
CCOc1ccc(C(=O)C(C)OC(=O)C2CCN(c3ccc(C(F)(F)F)cn3)CC2)cc1 (stereo not drawn),-11%,-7%,-14%,16µM*,23µM*,25
S=C(N/N=C/c1ccc(Br)cc1)N1CCCCC1,-26%,-25%,-16%,1.2µM*,?,-8
CC(OC(=O)c1ccc(-n2cnnn2)cc1)C(=O)Nc1ccc(N2CCOCC2)cc1 (stereo not drawn),.,-9%,.,.,.,.
CCOC(=O)C1CCN(C(=O)COc2ccc(Br)cc2Br)CC1,-3%,-7%,-27%,-19%,-6%,-66*
SMILES,HT1080 IDH1KD tx,ALOX12 inh,HT1080-NT tox,DT40 TDP1 CPT,DT40 TDP1 no CPT,IL1B secr inh
CC[C@H](C)[C@H]1CNC(=S)N1CC1CCN(CCC23CC4CC(CC(C4)C2)C3)CC1,2%,-14%,-2%,?,16µM*,-63*
COC(=O)c1c(-c2ccc(Cl)cc2)noc1N1CCN(c2ccc(OC)cc2)CC1,.,-3%,.,23µM*,26µM*,.
CC1=CCC(/C=N/NC(N)=O)CC1 (stereo not drawn),.,15%,.,.,.,.
CC(=O)N1CCN(C(=O)c2nc(-c3ccccc3)cs2)CC(O)C1 (stereo not drawn),.,47%,.,.,.,.
COc1ccc(NC2CC(=O)N(C(C)C)C2=O)cc1 (stereo not drawn),16%,4µM*,-1%,6%,0%,19
CC1(C)CC(=O)C=C(NC2=CC3OC(c4ccccc4)OCC3OC2=O)C1 (stereo not drawn),21µM*,-2%,?,5.8µM*,6.5µM*,-25
O=C(CSC1=NCCS1)c1ccc(Cl)cc1,-21%,-10%,-24%,?,?,-26
O=C(CN1C2=NCCCN2c2ccccc21)c1cccs1,4%,73%,0%,7%,-22%,-19
COc1ccccc1C(=O)Nc1ccccc1SC(=O)c1ccccc1OC,?,4%,18µM*,2.6µM*,2.6µM*,-3
COc1cc(/C=N/NC(=O)Cn2nc([N+](=O)[O-])cc2C)cc(Br)c1OCc1ccccc1,?,-15%,?,26µM*,?,-9
CN1CCN(c2ncc3nc(CCc4ccccc4)c(=O)n(C)c3n2)CC1,.,?,.,23µM*,?,.
COc1cc(OC)c(NC(=O)C2CCCN(c3ncnc4c3nc3n4CCCCC3)C2)cc1Cl (stereo not drawn),.,-15%,.,?,15µM*,.
O=C(c1csc2ccccc12)N1CCN(c2ccccn2)CC1,-1%,?,-3%,-1%,?,-29
O=C(Nc1ccccc1)N(Cc1ccc(F)cc1)c1ccccn1,.,-31%,.,?,?,.
CNC[C@H](O)c1ccc(O)c(O)c1,-1%,1.4µM*!,15%,8.4µM*!,12µM*!,?
CCOc1ccc(Cl)cc1-c1cc(C(=O)Nc2ccc(OC)nc2)[nH]n1,-12%,-6%,-1%,?,?,-18
Cc1noc(C)c1S(=O)(=O)N1C[C@@H](Oc2ccccc2)C[C@H]1C(=O)N1CCCC1,.,-2%,.,.,.,.
CCC(C)NC(=O)Cn1cnc2sc(C)c(S(=O)(=O)N3CCN(c4ncccn4)CC3)c2c1=O (stereo not drawn),1%,-9%,16%,8%,2%,4
O=C(CSc1ccc2ccccc2n1)N1CCC(c2noc3ccc(F)cc23)CC1,-19%,-22%,-27%,16µM*,12µM*,?
O=C(c1cccs1)N(CC1CCCO1)c1nc(-c2ccccc2)cs1 (stereo not drawn),-8%,0%,-8%,21µM*,?,-29
